The source of these data is PubChem BioAssay AID687001 (Broad Institute, 2013).

Molecules are shown by their SMILES. Entries with a potency or affinity are not part of this list. The source made the active and inactive calls.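 The calls were made as follows: active = signal-lowering compounds whose fitted half-maximal concentration is at or below twice the top tested dose in every run; inconclusive = runs disagree, flat 30 to 70% inhibition, or poor curve fit; inactive = the rest.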

Sequence of Protein S100-A4 (Homo sapiens) (P26447 whole entry, looked up): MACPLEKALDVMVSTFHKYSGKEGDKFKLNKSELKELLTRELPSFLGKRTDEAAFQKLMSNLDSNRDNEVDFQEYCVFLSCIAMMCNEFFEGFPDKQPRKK

This experiment addresses Protein S100-A4 (Homo sapiens) (UniProt P26447). Briefly: S100A4-myosin IIA binding inhibitor potency, dose response, biochemical, fluorescence polarization, cherry-picked hits (AID 687001).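 Also: 0% = DMSO neutral control wells and -100% = TFP positive control wells.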 The following applies: FP, S100A4/TAMRA-myosin IIA peptide binding; series mostly up to 11 µM; activity change, negative = inhibition: at the top concentration.
`O=C(Cc1cccnc1)N1CCCCN2[C@@H](CO)[C@@H](c3ccc(C#CC4(O)CCCC4)cc3)[C@@H]2C1`: the “activity change, negative = inhibition” value was 5.28% (inactive). Then `CCOC(=O)C1=C(N)OC2=C(C(=O)CC(C)(C)C2)C12C(=O)Nc1ccccc12` (stereo unspecified), with -3.72% (inactive); and `CCOC(=O)c1ccc(N=Cc2c(O)n(-c3ccccc3F)c(=S)[nH]c2=O)cc1`, with 84.4% (inactive).

`CCC12CCN(CC3(O)CC3)C(Cc3ccc(O)cc31)C2(C)C` (stereo unspecified): the “activity change, negative = inhibition” value is -4.42% (inactive). Then `Cc1c(C)c2ccc(OCC(=O)N3CCC(C(=O)O)(c4ccccc4)CC3)cc2oc1=O`, with -1.79% (inactive); and `O=Cc1cn(Cc2ccc(Br)cc2)c2ccccc12`, with 5.46% (inactive).

In the case of `CCCCCSc1cc(O)c(C(CNC)C(C)C)cc1OC` (stereo unspecified), the “activity change, negative = inhibition” value was -5.9% (inactive).

As for `CCN(CC)C(=O)[C@@H]1C=C2c3cccc4[nH]c(Br)c(c34)C[C@H]2N(C)C1`, the “activity change, negative = inhibition” value was -11.1% (inactive). On to `COC(=O)[C@]1(C)C[C@H]1[C@H](NP(=O)(c1ccccc1)c1ccccc1)c1ccccc1`, for which the “activity change, negative = inhibition” value was -6.74% (inactive). As to `O=C(O)[C@H]1[C@H](CO)[C@H]2Cn3c(ccc(-c4ccncc4)c3=O)[C@@H]1N2C(=O)C1CCCCC1`, the “activity change, negative = inhibition” value is -2.81% (inactive). As to `Cc1ccccc1C(=O)N1Cc2ccccc2-n2nncc2C1`, the “activity change, negative = inhibition” value is -5.64% (inactive).

For `COc1ccc(OC)c(N2C(=O)CC(=O)NC2=O)c1`, the “activity change, negative = inhibition” value was -4.19% (inactive). For `COC(=O)C1=C(c2cc3ccccc3s2)C[C@@H]2CC[C@H]1N2C(=O)NCc1ccc(C(F)(F)F)cc1`, the “activity change, negative = inhibition” value is 5.22% (inactive). The figure for `COC(C)(C)CCCC(C)C/C=C/C(C)=C/C(=O)OC(C)C` (stereo unspecified) is 0.557% (inactive); for `CCCCn1nnnc1C(c1cccc2ccccc12)N1CCC2(CC1)C(=O)NCN2c1ccccc1` (stereo unspecified) it is -4.61% (inactive). The figure for `Cc1c(OC(=O)N(C)C)ccc2c1O/C(=C\c1ccco1)C2=O` is 69.8% (inactive). Then `CN(C)c1cc[n+](CC(O)C[n+]2ccc(N(C)C)cc2)cc1`, with -0.214% (inactive); and `O=[N+]([O-])c1cc(Cl)c(Cl)cc1Cl`, with -2.95% (inactive). For the compound `C=CCN1CC[C@]23c4c5ccc(O)c4OC2C(O)CC[C@@]3(O)[C@H]1C5` (stereo partly specified), the “activity change, negative = inhibition” value is -3.07% (inactive). Consider `c1ccc(-c2ccncc2)cc1`, for which the “activity change, negative = inhibition” value is -1.21% (inactive). Then `O=C(O)Cn1cc(/C=C2\C(=O)NC(=O)N(c3ccc(Br)cc3)C2=O)c2ccccc21`, with 56.4% (inactive).
